Test results from the supplement of paper PMC6555819.

Legend:
Assay in all cases: PBM binding z-score (relative to random genomic background probes); higher = stronger binding; sequences stand for … in GC…GCGATTGACAGCGTAGAATGAAGG
[1] = system: RARb homodimer (NR concentration 270 nM)
How it was run: (§1)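 Binding buffer was PBS pH 7.4 with 2% milk, 0.02% Triton X-100, 1 mM DTT, 0.2 mg/mL BSA and 0.4 mg/ml salmon testes DNA. In it, ligand-free nuclear receptor dimers were incubated 1 h on custom Agilent 4×180K protein-binding microarrays carrying double-stranded probes. Antibodies against each partner (one per run) detected binding, and z-scores were calculated against random background probes after regression normalization of scanned fluorescence.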

[2] = system: RARg:RXRa (NR concentration 270 nM, RXRa partner concentration 90 nM)
How it was run: as §1

[3] = system: RARg homodimer (NR concentration 270 nM)
How it was run: as §1

[4] = system: RXRa DBDmut IVT, anti-RXR (DBD mutation: RXRa K156A/R161A, NR concentration 90 nM)
How it was run: as §1

[5] = system: RXRa homodimer (NR concentration 180 nM)
How it was run: as §1

[6] = system: THRa:RXRa (NR concentration 90 nM, RXRa partner concentration 90 nM)
How it was run: as §1

[7] = system: THRa homodimer (NR concentration 90 nM)
How it was run: as §1

[8] = system: VDR homodimer (NR concentration 270 nM)
How it was run: as §1

Sequence | PBM binding z-score [1] | PBM binding z-score [2] | PBM binding z-score [3] | PBM binding z-score [4] | PBM binding z-score [5] | PBM binding z-score [6] | PBM binding z-score [7] | PBM binding z-score [8]
AGAACGAGGGCAATGAGTTGTTAGCACGGGTGGC | 0.552 | 0.787 | 1.3 | 1.76 | 0.588 | 0.64 | -0.39 | 2.19
TTAATGAGGTTATAAGATCAGGGAACGTTGCAAA | 0.668 | 1.59 | 1.01 | 1.63 | 2.13 | 2.04 | 0.52 | 0.74
AGAATGAGGTTACCAAAGAACAGGGAAACGCTTG | 0.612 | 1.93 | 1.35 | 0.909 | 2.36 | 2.59 | 0.733 | 0.342
TCTATTAGTTGAAGGGCAACCGCCGAGTCCGTTT | 1.41 | 0.448 | 0.651 | 1.57 | 0.559 | 0.213 | 0.417 | 1.86
CCTACTTGGCCATCAGGTCATTGATATCAACGTT | 2.89 | 2.15 | 2.12 | 1.5 | 1.43 | 3.39 | 3.64 | 2.19
CCAGACAGGTGAGATGGTAACTCAGCCTCGATTA | 0.103 | 0.164 | 0.225 | -0.124 | -0.0452 | -0.143 | 0.146 | 0.202
TTACCAAGGTGATAGGTCGTTGATGCACGCCTTG | 0.852 | 0.727 | 0.286 | -0.12 | 1.51 | 1.25 | 0.482 | 0.256
CCGACTGGCGCAAGGTTACCATAACGCACAGCCA | 0.818 | 0.543 | 0.602 | 0.0804 | 0.892 | 1.23 | 0.443 | -0.0582
CCTACTGAGCCAAGGTCATTGATCAGTCAAAGCA | 3.43 | 3.7 | 3.17 | 2.2 | 3.23 | 3.52 | 2.49 | 3.65
TCTAGCAGGCCAGAGGGTCACTTAAGAGGTACGG | 2.71 | 2.39 | 2.2 | 0.154 | 2.36 | 1.53 | -0.266 | 0.361
GCAGACAGTTGAAACGCAGGTAACTCAGGGTGGC | -0.639 | 0.0568 | -0.397 | -0.408 | 0.339 | 0.919 | -0.565 | -0.832
CCGTCTGGGGCAAGGTTACCATAACGCACAGCCA | 1.05 | 1.06 | 1.13 | -0.58 | 0.988 | 1.15 | 0.197 | 0.0669
AGATGTAGGTTATCGGGTCATTCAGTTTGCGCAT | 3.17 | 3.19 | 2.6 | 1.75 | 3.47 | 3.46 | 2.87 | 3.92
CCTACGGGGCCATTCAGAGGTCATTGATCATATG | 4.27 | 6.22 | 3.77 | 2.13 | 4.07 | 3.72 | 1.77 | 4.91
TCGAGAAGGTTACCAATGGGGCATTCAGCTTTCT | 1.48 | 3.02 | 1.19 | 0.529 | 1.86 | 0.779 | -0.839 | -0.528
CTCGAAAGGTCGTGCTCTGGTGAGTATACCAAAC | 2.73 | 4.35 | 3.14 | 2.01 | 4.69 | 2.61 | 0.441 | 0.997
GCTCGGAGGACAAGGGCAGAGCTTTGTCCGTAGA | 0.567 | -0.153 | 0.628 | -0.927 | -0.428 | 0.387 | -0.399 | -0.558
TCTCGTAGATCAACAGGAGGTTAAGAAAGATCGA | 0.63 | 0.917 | 0.145 | 0.538 | 1.01 | 0.902 | -0.325 | -0.382
ATCGCTAGGTAAAGATAGTTCAGTGAATGCAAAT | 0.559 | 0.136 | 0.387 | -0.61 | -0.287 | 0.234 | -0.407 | -0.0178

Sequence | PBM binding z-score [1] | PBM binding z-score [2] | PBM binding z-score [3] | PBM binding z-score [4] | PBM binding z-score [5] | PBM binding z-score [6] | PBM binding z-score [7] | PBM binding z-score [8]
CAGCCTAGGTCAGGGCCTGTATAGGAGGAACGTT | 2.38 | 2.68 | 3.88 | -0.731 | 1.46 | 1.88 | -0.108 | -0.924
TCATATAGGTAAAGGTGAAAATCGAACGATATGA | 0.939 | 1.56 | 1.28 | 0.781 | 1.98 | 0.991 | -0.415 | -0.256
TCTTGTAGATCAAACAGGTTAAGAAAGCCTGAGT | 0.167 | 0.214 | 0.186 | 0.683 | 0.587 | 0.607 | -0.548 | 0.0762
GCTTACGGGTCAACGGTTATAGCATGAATAGAAT | 2.84 | 4.92 | 4.66 | 2.06 | 5.29 | 2.59 | -0.0988 | 0.695
CCTATGAGTTGACCATAAGGGCAACCGAAGCTCG | 1.98 | 2.18 | 1.09 | 0.755 | 0.985 | 2.49 | 1.04 | 0.847
AGAATGAGGTTATTAAGTTCAGGGAATTGCGGTC | 2.35 | 2.35 | 1.43 | 3.07 | 2.52 | 3.11 | 1.36 | 6.33
GGAATGAGGGCAAGTTGATAGCAGAGTTTGATGG | 1.65 | 1.55 | 2.21 | 2.79 | 1.04 | 1.85 | 1.02 | 2.22
CCGACTGGGCCAAGGTCATTGATCAGTCAAAGCA | 3.28 | 3.72 | 3.11 | 1.4 | 3.09 | 3.46 | 2.09 | 3.33
CCTAGTGGGTCAAGGTCACACACGCTATAGGTAC | 4.58 | 5.74 | 6.11 | 1.58 | 5.6 | 4.22 | 3.74 | 3.44
TCTTGTAGATCAGCAGGTTAAGAAAGCTGGCCAA | -0.155 | -0.199 | -0.355 | 0.476 | 0.261 | -0.0256 | -0.621 | -0.371
CCGACTGGGGCAAGGTTACCATGACGCACAGCCA | 1.41 | 1.07 | 1.09 | -0.669 | 1.13 | 1.21 | 0.0571 | -0.0501
CTCGAAAGGTCTTGCTCAGGTGAGTATACCAAAC | 1.29 | 1.52 | 1.33 | 0.0538 | 0.775 | 2.67 | 0.893 | -0.0365
GGAACGAGAGCAAGTTGATAGCAGAGTTTGATGG | -0.683 | -0.186 | -0.0143 | 0.292 | 0.0687 | -0.547 | -1.15 | -0.0204
TTTAGCAGGCCAGAGGGTCACTCAAGAGGTACGG | 2.65 | 2.51 | 2.02 | -0.755 | 2.32 | 1.6 | -0.313 | 0.332
CGAATTAGGTCATCCAGGACAGTGAATACATTGA | 3.34 | 4.29 | 5.18 | 2.45 | 3.1 | 4.01 | 2.77 | 2.04
CCTACTGGGCCACGAAAGGTTATTGATTCAGTGA | 1.98 | 1.1 | 1.08 | -0.0139 | 1.2 | 1.66 | 0.302 | 0.238
CGTCCAAGGTCAATGCTAGGTGAGTGAAAGCATT | 3.95 | 5.76 | 6.07 | 3.39 | 4.73 | 3.92 | 2.34 | 2.15
GCAGACAGGTGAAACGCAGGTAACTCAGGGTGGC | 0.13 | 0.712 | 0.0344 | -0.777 | 0.519 | 1.42 | -0.615 | -0.666
CGTCAAAGTTTAACTAAGGTAACGTAAAGCACGC | 1.7 | 1.51 | 1.92 | 1.68 | 0.784 | 4.66 | 1.99 | 0.79

Sequence | PBM binding z-score [1] | PBM binding z-score [2] | PBM binding z-score [3] | PBM binding z-score [4] | PBM binding z-score [5] | PBM binding z-score [6] | PBM binding z-score [7] | PBM binding z-score [8]
CCTGCTAGGTCAATGGTAAGCTAAAGCAGCTCGC | 2.43 | 3.52 | 3.82 | 1.66 | 1.96 | 2.03 | 0.52 | -0.274
CGAACGAGGGCATGAGTTGATAGGAAATGCCGAT | 0.511 | 1.1 | 1.71 | 2.4 | 0.923 | 1.07 | -0.419 | 1.41
CCTACTGGGCCAAATGTCATTGATTCCAATGCTC | 0.556 | 0.265 | 0.594 | 0.342 | 0.124 | -0.237 | -0.347 | -0.651
ATCTCTAGGTAAAAGCTCAGTGAATCCCGAGGAT | -0.335 | -0.0468 | 0.135 | -0.625 | -0.149 | 0.0962 | -0.296 | -0.497
ATACCAAGGTGATCGCGAGGTCGTTGATACTAAC | 1.51 | 2.37 | 0.886 | 0.551 | 1.42 | 3.11 | 1.61 | 2.67
TCTCGGAGGACACGAGGGTCAGAGCTTTCCAGAG | 2.81 | 2.58 | 2.96 | 0.569 | 1.33 | 2.48 | 0.409 | 0.685
CCTAGCAGGCCAGTCTGGGTCACTCAAGGCTTGA | 2.01 | 1.09 | 1.2 | -0.216 | 1.05 | 3.14 | 0.462 | -0.0969
GCTAGTTGGTCGGTAAAAGGTCACACACCGGTCG | 4.97 | 5.3 | 4.72 | 0.311 | 5.42 | 3.47 | 1.92 | 1.59
ACTATTAGTTGACTTCGGGCAACCGATACGACGC | 0.558 | 0.37 | 0.691 | 0.225 | 0.42 | 1.06 | 0.256 | 0.371
CGACAAAGTTCAAGGTAACGTAACAGAAAGCAGC | 3.7 | 5.27 | 5.99 | 4.29 | 4.69 | 2.8 | 1.02 | 3.11
CAGCCTAGGTCAGGGCCATTATAGGAGGAACGTT | 2.66 | 3.08 | 4.01 | 0.265 | 1.84 | 2.07 | 0.505 | -0.15
AGAATGAGGGTAAGATCAGGGAAACAGAATACAT | 0.584 | 0.474 | 0.611 | 0.212 | 0.321 | 1.54 | 0.43 | 0.304
TTAGCAAGGTGAGCTGAGGTCGTTGATCCAACTC | 1.52 | 1.03 | 0.726 | -0.339 | 1.13 | 4.75 | 1.97 | 2.37
GATACAGGCTCAAGGCCAGAGTACGCGTATTGAT | -0.491 | -0.284 | 0.128 | -0.619 | -0.27 | -0.479 | -0.602 | -0.14
ACTAGCAGGCTAAGGGTCACTCAAGATTAGTCCG | 3.89 | 3.88 | 3.65 | 0.904 | 4.18 | 2.6 | -0.003 | 1.01
TCTCGGAGGACACGAAAGGTCAGGGCTCGACATC | 4.94 | 4.98 | 5.69 | 1.1 | 4.39 | 3.83 | 2 | 0.976
CGAACGAGGGCATGAGATGATAGCAAATGCCGAT | 0.674 | 1.28 | 1.64 | 1.82 | 0.882 | 0.979 | -0.224 | 0.831
GGAACGAGGGCAAGTTGATAGCTGAGTTTGATGG | 1.5 | 1.45 | 2.07 | 2.58 | 0.669 | 1.09 | 0.0146 | 1.84
